# In the library only some 7.3% were active in any assay of this set; here they are far more common.
# Tau ThT inhib: qHTS for Inhibitors of Tau Fibril Formation, Thioflavin T Binding; recombinant tau K18 P301L, heparin-induced fibrillization, ThT fluorescence; AID 1460, 2008; 270,000 compounds, 2.1% hits; Microtubule-associated protein tau (Homo sapiens), P10636; Potency, µM (doses to about 57.4 µM), actives largely listed as inhibitors; also: nearly all actives have a fitted effect of over 55% in size
#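 Fibril formation assay: tau K18 P301L at 15 uM with trace Alexa 594 label, heparin inducer 20 uM, pH 7 sodium acetate buffer, 37 C for 6 hr; endpoint ThT signal.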
# Tau fibril FP: qHTS for Inhibitors of Tau Fibril Formation, Fluorescence Polarization; Microtubule-associated protein tau (Homo sapiens), P10636; K18 P301L tau heparin fibrillization, Alexa594 FP, 6 h; Potency, µM (titrated, usually from 57.7 µM), usual class: inhibitors; 280,000 compounds, 0.39% hits; AID 1468, 2008; also: nearly all actives have a fitted effect of over 55% in size
#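 Recombinant K18 P301L […], labeled with Alexa 594 at 0.24 uM over 15 uM unlabeled; heparin inducer 20 uM final; 37 C, 6 hr; FP endpoint.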
# Gal4-VP16 FLuc: VP16 counterscreen qHTS for inhibitors of ROR gamma transcriptional activity | Drosophila S2 Gal4-VP16 UAS-luciferase, luminescence, 20 h | Potency, µM (top dose mostly 53.6 µM), most hits filed as inhibitors | 310,000 compounds, 3.5% hits | AID 2546, 2010;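 also: Gal4-VP16 expression switched on by copper sulfate through the metallothionein promoter; nearly all actives have a fitted effect of over 50% in size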
# Tau fluor counter: Counterscreen qHTS for Inhibitors of Tau Fibril Formation, Fluorescence Polarization; tau K18 P301L Alexa594 fluorescence, heparin fibrillization; Potency, µM (highest dose often 57.7 µM); 280,000 compounds, 0.93% hits; AID 1463, 2008; also: nearly all actives have a fitted effect of over 55% in size
#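 Human tau K18 P301L (15 uM unlabeled, 0.24 uM Alexa 594-labeled) in 100 mM sodium acetate pH 7 with 20 uM heparin, 6 hr at 37 C. ThT 30 uM added, 1 hr ambient; Alexa 594 FP and total fluorescence read at 555/632 nm.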
# RORgamma inh: qHTS for inhibitors of ROR gamma transcriptional activity. Nuclear receptor ROR-gamma (Mus musculus), P51450. Drosophila S2 Gal4-RORgamma UAS-luciferase reporter, 20 h. Potency, µM (series often up to 53.6 µM), hits mostly inhibitors. 310,000 compounds, 5.4% hits; also: nearly all actives have a fitted effect of over 60% in size
# Target sequence (P51450 whole entry, looked up, the tested form may be a part): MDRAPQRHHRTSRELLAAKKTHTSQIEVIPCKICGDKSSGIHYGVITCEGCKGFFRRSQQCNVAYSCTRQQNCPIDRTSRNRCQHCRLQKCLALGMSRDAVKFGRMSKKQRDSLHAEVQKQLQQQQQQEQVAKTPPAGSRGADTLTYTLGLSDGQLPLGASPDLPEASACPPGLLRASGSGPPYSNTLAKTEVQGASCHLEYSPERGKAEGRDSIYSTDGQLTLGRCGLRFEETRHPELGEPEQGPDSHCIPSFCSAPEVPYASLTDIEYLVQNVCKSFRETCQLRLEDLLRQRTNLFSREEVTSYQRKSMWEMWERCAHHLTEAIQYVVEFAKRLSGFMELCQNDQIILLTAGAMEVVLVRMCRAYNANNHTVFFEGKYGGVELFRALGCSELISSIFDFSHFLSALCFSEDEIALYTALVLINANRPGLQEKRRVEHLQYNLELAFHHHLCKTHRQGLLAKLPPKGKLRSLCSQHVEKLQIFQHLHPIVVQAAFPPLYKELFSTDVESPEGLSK
#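 In this cell-based reporter format, copper sulfate (700 uM final) drives Gal4–ROR gamma fusion expression from a metallothionein promoter in Drosophila Schneider cells; compounds preincubated 1 hr, reporter read after 20 hr at ambient temperature.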
# Numbers stand for hits; . = inactive; ? = inconclusive; / = no result shown; ! = not confirmed by another sample; [ ] = remark or other dose. Calls follow the shape of the dose curve; as a rule, active = well fitted curve in the direction sought with a large enough effect; inconclusive = small, poorly fitted or top-dose-only effect, or another doubt; inactive = no such curve, though single readings can be large; an effect the other way counts as inactive or inconclusive.
SMILES,Tau ThT inhib,Tau fibril FP,Gal4-VP16 FLuc,Tau fluor counter,RORgamma inh
C=C(CO)C1Cc2c(ccc3c2OC2COc4cc(OC)c(OC)cc4C2C3=O)O1 (centres undefined),?,.,?,.,?
Oc1c(I)cc(I)c2cccnc12,.,.,4.47µM,.,2.51µM
COc1ccccc1CNC(=O)c1cccn1-c1nnc(N2CCCCC2)s1,.,.,/,.,/
O=C(NC(=S)NNC(=O)c1ccc(Cl)cc1Cl)c1cccnc1,?,.,20µM,.,12.6µM
COc1c(-c2coc3cc4c(cc3c2=O)CC(OC(C)=O)C(C)(C)O4)ccc2c1C=CC(C)(C)O2 (centres undefined),?,.,1.26µM,.,2.51µM
CNC(=O)c1c(NC(=O)c2ccc(S(=O)(=O)N3CCCCC3C)cc2)sc2c1CCC2 (centres undefined),.,.,/,.,/
CC1Cc2ccccc2N1C(=S)Nc1cccc(S(=O)(=O)N(C)C)c1 (centres undefined),.,.,.,.,?
CCC(=O)C1=C(c2cccc([N+](=O)[O-])c2)N(C(=O)CC)n2c(nnc2-c2ccccc2)S1,?,.,/,?,/
Cc1nc(-c2ccccn2)nc(N(C)c2ccccc2)c1Cl,/,/,1.6µM,/,0.32µM
O=C(NC(=S)NC1CC1)c1cccnc1,.,.,?,.,5.6µM
Cc1cccc(-c2n[nH]c(=S)n2/N=C/c2cccs2)c1,.,.,10µM,?,5µM
CCCC(=O)N1CCN(c2ccc(NC(=O)c3ccc([N+](=O)[O-])o3)cc2)CC1,4µM,.,.,.,?
CC(C)C(NC(=O)c1ccccc1Br)c1ccccc1 (centres undefined),.,.,.,.,.
C[C@@H](O)[C@H]1C(=O)N2C(C(=O)O)=C(S[C@@H]3CN[C@H](CNS(N)(=O)=O)C3)[C@H](C)[C@H]12,/,/,.,/,.
Cc1c(-c2nsc(NC(=O)c3cccs3)n2)nnn1-c1ccc(Br)cc1,?,.,/,.,/
CC(=O)c1cccc(NC(=O)NC2CCCCCCC2)c1,/,/,.,/,.
CC1=C(/C=C/C(C)=C/C=C/C(C)=C/C(=O)Nc2ccc(O)cc2)C(C)(C)CCC1,15.8µM,.,5.01µM!,11.2µM[quencher],4.47µM!
O=C1C2CC=CCC2C(=O)N1Nc1ccccc1 (centres undefined),.,.,.,.,.
CCCC(=O)N1CCN(c2ccc(NC(=O)c3sc4ccccc4c3Cl)cc2)CC1,2.2µM,?,.,.,.
O=c1c2ccccc2[nH]c(=S)n1Cc1ccc2c(c1)OCO2,.,.,.,.,.
CNC(=S)N1CCN(c2cccc(OC)c2)CC1,.,.,.,.,.
CCCCCCNC(=O)Nc1ccc(S(=O)(=O)Nc2ccc(CCNC[C@H](O)COc3ccc(O)cc3)cc2)cc1,?,?,?,12.6µM[quencher],?
COc1ccccc1N=Cc1nc(-c2ccccc2)oc1OC(C)=O,25µM,?,?,?,?
O=C(Nc1ccc(NC(=O)C2CC2)nc1)c1ccccn1,.,.,7.08µM,.,.
CC(O)c1cccc2cc(C(O)CNC(C)(C)C)oc12 (centres undefined),/,/,.,/,.
SMILES,Tau ThT inhib,Tau fibril FP,Gal4-VP16 FLuc,Tau fluor counter,RORgamma inh
Cc1cccc(NC(=O)C2CC(O)CN2C(=O)Oc2ccccc2)c1 (centres undefined),/,/,.,/,.
Cc1cccc(C(=O)NC(=S)Nc2ccccc2C(=O)O)c1,.,.,.,.,.
CCNC(=S)NNC(=O)c1cc(CC(C)C)nc2ccccc12,.,.,?,.,0.4µM
Oc1ccc(O)c2c1C1c3ccccc3C2c2ccccc21,/,/,20µM,/,7.94µM
COc1ccc(N2CCN(CCNC(=O)c3ccc4c(c3)[nH]c(=S)n3c5ccccc5nc43)CC2)cc1,?,.,3.55µM,.,6.31µM
CCN(CC)c1ccc(C=Nc2cc(C)ccc2C)c(O)c1,?,.,.,.,.
Cc1ccc(S(=O)(=O)N2CCC(C(=O)NC3CC(C)(C)NC(C)(C)C3)CC2)cc1C,/,/,.,/,.
Cc1cc2nc(CCN(Cc3cccnc3)C(=S)Nc3ccc(F)cc3)[nH]c2cc1C,.,.,.,?,.
CCCCCCc1cc2cc(C(=O)Nc3ccccc3)c(=O)oc2cc1O,.,.,4.47µM,.,?
Cn1cccc1-c1nc2ccc(NC(=O)c3ccc([N+](=O)[O-])cc3)cc2[nH]1,1.26µM,.,.,?,.
N#CC1=C(SCC(N)=O)NC2=C(C(=O)c3ccccc32)C1c1ccc(Cl)cc1 (centres undefined),14µM,?,.,?,.
